Drawing on PubChem BioAssay (NCI), this text covers growth for 11 molecules.

This assay concerns HL-60(TB) leukemia. Kind of assay: NCI-60 one-dose screen, 48 h (100 = growth as untreated, 0 = no growth, -100 = all killed). As to conditions: 10 µM unless noted.

Molecules are shown by their SMILES. Compounds without any hit were thinned out: in the full panel of roughly 83,000, 20% have a hit.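 Plates (96-well) were seeded with cells, treated with compound at one concentration, and incubated for 48 hours before percent growth was determined.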 Values without a mark were called inactive. Calls of active or inactive are those of the source. How the source made its calls: active means growth percent below 10; inactive means the rest.

With `COc1cccc(/C=C2\N=C(C)N(CCc3ccc(S(N)(=O)=O)cc3)C2=O)c1`, the growth is 89.4%. In the case of `Cc1ncsc1-c1ccc(CNC(=O)[C@@H]2C[C@@H](O)CN2C(=O)[C@@H](NC(=O)C2(F)CC2)C(C)(C)C)c(OCCOCCOCCOCCOc2nc(Nc3cc(S(C)(=O)=O)ccc3N[C@@H](c3cccc4c3OC(F)(F)O4)c3ncccc3Cl)nc(N3CCNCC3)n2)c1`, the growth was 72%. In the case of `O=c1oc2ccccc2cc1-c1csc(N=Nc2c(O)[nH]c3ccc(Br)cc23)n1` it was 99%; in that of `C=C[C@@]12CN3CC[C@]1(O)[C@@](C(=O)OC)(CO2)c1[nH]c2ccccc2c1C3`, 20.5%. As for `COc1ccc(/C=C/c2nc3ccccc3c(=O)n2CC(=O)Nc2ccccc2)cc1`, the growth was 94.1%. Turning to `Cc1cc(=O)oc2cc(OCCCCOc3ccc(/C=C/C(=O)Nc4cccc(Cl)c4)cc3)ccc12`, the growth was 97.3%. For the molecule `O=C(O)CCCCCCCCCCN1C(=O)/C(=C/c2cnc(-c3ccc(Cl)cc3)s2)SC1=S`, the growth was 33.7%. As to `O=C1/C(=C/c2cccc3c2OCO3)Cc2c(F)cc(Br)cc21`, the growth was 97.8%.

As to `Cc1ccccc1[C@H]1C(C(=O)c2ccc(Cl)cc2)C2(N[C@@H]1c1ccccc1)C(=O)Nc1ccc(Cl)cc12` (stereo partly specified), the growth is -32.2% (active).

Regarding `COc1cc2cc(C(=O)N3C[C@@H](CCl)c4c3cc(OC(=O)N(C)CCSSCCN3CCOCC3)c3ccccc43)[nH]c2c(OC)c1OC`, the growth was -39.6% (active). For the molecule `COc1cc(/C=C/C(=O)c2ccc(C)cc2)ccc1Oc1nc(Nc2ccc(F)cc2)nc(N(C)C)n1`, the growth was 41.7%.
